Results filed as inconclusive are left out. The source made the active and inactive calls. Calls come from the whole dose curve; as a rule, active = well fitted inhibition curve with a large enough effect; inconclusive = small, poorly fitted or top-dose-only effect; inactive = flat fitted curve, though single readings scatter.
Experiments:
Test in all cases: qHTS profiling for inhibitors of Plasmodium falciparum proliferation (AID 504749); note: nearly all actives have a fitted effect of over 60% in size
Settings in all cases: P. falciparum in erythrocytes, SYBR Green DNA, 72 h; series mostly up to 28.7 µM
[1] = system: CP192
How it was run: (§1)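 Three-day growth assay of blood-stage parasites in erythrocytes (0.3% parasitemia, 2.5% hematocrit) at 37 C, 5% CO2, quantified by SYBR Green DNA staining after overnight detergent lysis.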

[2] = system: CP194
How it was run: as §1

[3] = system: CP201
How it was run: as §1

[4] = system: CP203
How it was run: as §1

[5] = system: CP211
How it was run: as §1

[6] = system: CP215
How it was run: as §1

[7] = system: CP217
How it was run: as §1

[8] = system: CP237
How it was run: as §1

[9] = system: CP238
How it was run: as §1

[10] = system: CP247
How it was run: as §1

[11] = system: CP250
How it was run: as §1

[12] = system: CP252
How it was run: as §1

[13] = system: CP256
How it was run: as §1

[14] = system: CP260
How it was run: as §1

[15] = system: CP262
How it was run: as §1

[16] = system: CP265
How it was run: as §1

[17] = system: CP266
How it was run: as §1

[18] = system: CP268
How it was run: as §1

[19] = system: CP269
How it was run: as §1

[20] = system: CP286
How it was run: as §1

Measured: Potency
Potency is the fitted concentration of half-maximal effect.

CC1(C)[C@@H]2CC[C@@]1(C)C(=O)C2
inactive: all assays above

COc1ccc(S(=O)(=O)Nc2nnc(CC(C)C)s2)cc1
inactive: all assays above

CC(=O)CCC(=O)O
inactive: all assays above

C=Cc1c(C)c2cc3[nH]c(cc4nc(cc5nc(cc1[nH]2)C(C)=C5CCC(=O)O)C(CCC(=O)O)=C4C)c(C)c3C=C
inactive: all assays above

O=C(O)CN1C(=O)c2cccc3cccc(c23)C1=O
inactive: all assays above

NC(=O)NC(=O)Cc1ccccc1
inactive: all assays above

CCCCCCCCCCCCCCCC(=O)NCCO
inactive: all assays above

Cn1c(=O)c2c(ncn2CC2OCCO2)n(C)c1=O
inactive: all assays above

Nc1ccc(S(=O)(=O)Nc2nccs2)cc1
inactive: all assays above

CCOC(=O)[C@H](CCc1ccccc1)N[C@@H](C)C(=O)N1C(=O)N(C)C[C@H]1C(=O)O
inactive: all assays above

CCN(CC)CCSC(=O)C(c1ccccc1)c1ccccc1
inactive: all assays above

C[C@@H]1CN(c2c(F)c(F)c3c(=O)c(C(=O)O)cn(C4CC4)c3c2F)C[C@H](C)N1
inactive: all assays above

Cc1cccc(C)c1NC(=O)CN(CC(=O)O)CC(=O)O
inactive: all assays above

Cc1cc2c(cc1S(N)(=O)=O)S(=O)(=O)CCC2
inactive: all assays above

NCCNCCNCCNCCN
inactive: all assays above

COc1ccccc1O
inactive: all assays above

CCCCOC(=O)c1ccc(O)cc1
inactive: all assays above

O=c1cc(CO)occ1O
inactive: all assays above

O=C(O)CC(O)C(=O)O (configuration not stated)
inactive: all assays above

Cc1cc(CC(=O)O)n(C)c1C(=O)c1ccc(Cl)cc1
inactive: all assays above

Cc1cc(C(C#N)c2ccc(Cl)cc2)c(Cl)cc1NC(=O)c1cc(I)cc(I)c1O (configuration not stated)
inactive: all assays above

CCCCC(CC)COC(=O)c1ccccc1O (configuration not stated)
inactive: all assays above

CCCCCCCCCCCCCCCCCCOCC(O)CO (configuration not stated)
inactive: all assays above

Cc1cccc(Nc2cc(Cl)nc(SCC(=O)O)n2)c1C
inactive: all assays above

Nc1ccc(S(=O)(=O)NC(=O)c2ccccc2)cc1
inactive: all assays above

C[C@](N)(Cc1ccc(O)cc1)C(=O)O
inactive: all assays above

O=C(O)c1ccccc1O
inactive: all assays above

CCCCOc1cc(C(=O)OCCN(CC)CC)ccc1N
inactive: all assays above

[O-][n+]1cccc(CO)c1
inactive: all assays above

CC(O)COc1ccccc1 (configuration not stated)
inactive: all assays above

OCC(O)CN1CCN(c2ccccc2)CC1 (configuration not stated)
inactive: all assays above

COc1cc(C)c(Cc2cnc(N)nc2N)cc1OC
inactive: all assays above

CCOc1ccc2ccccc2c1C(=O)N[C@@H]1C(=O)N2[C@@H]1SC(C)(C)[C@@H]2C(=O)O
not listed: [4]
inactive: all other assays above

C[C@H](N)[C@H](O)c1cccc(O)c1
not listed: [4]
inactive: all other assays above

C[C@H]1O[C@@H](n2cc(F)c(=O)[nH]c2=O)[C@H](O)[C@@H]1O
not listed: [4] | [17]
inactive: all other assays above

CC1=C(/C=C/C(C)=C/C=C/C(C)=C/C(=O)O)C(C)(C)CCC1
not listed: [4]
inactive: all other assays above

CCCCN(CCCC)CC(O)c1cc(Cl)cc2c1-c1ccc(Cl)cc1/C2=C/c1ccc(Cl)cc1 (configuration not stated)
active: [1] 0.0478 µM | [2] 0.0478 µM | [3] 0.151 µM | [5] 0.0536 µM | [6] 0.0426 µM | [7] 0.0355 µM | [8] 0.0112 µM | [9] 0.0282 µM | [10] 0.0398 µM | [11] 0.0282 µM | [12] 0.0355 µM | [13] 0.0794 µM | [14] 0.0316 µM | [15] 0.0338 µM | [16] 0.112 µM | [17] 0.135 µM | [18] 0.135 µM | [19] 0.0379 µM | [20] 0.0316 µM

CC(=O)NC(Cc1ccccc1)C(=O)O (configuration not stated)
not listed: [4] | [10]
inactive: all other assays above

CC(=O)Oc1ccc(C2(c3ccc(OC(C)=O)cc3)C(=O)Nc3ccccc32)cc1
not listed: [4]
inactive: all other assays above

COC(=O)C1=C(C)NC(C)=C(C(=O)OC)C1c1ccccc1[N+](=O)[O-]
not listed: [4] | [10] | [11] | [14]
inactive: all other assays above

Nc1ncnc2c1ncn2[C@@H]1O[C@H](CO)[C@@H](O)[C@H]1O
not listed: [4]
inactive: all other assays above

Nc1ccc(S(=O)(=O)Nc2ccccc2)cc1
not listed: [4]
inactive: all other assays above

CC[C@@]1(c2ccccc2)NC(=O)N(C)C1=O
not listed: [4] | [15]
inactive: all other assays above

NC1CCN(c2cccc(Cl)n2)CC1
active: [8] 12.6 µM
not listed: [4]
inactive: all other assays above

Oc1cccc(O)c1
not listed: [4]
inactive: all other assays above

O=S(=O)(O)NC1CCCCC1
not listed: [4] | [11]
inactive: all other assays above

CN(C)CCN(Cc1ccccc1)c1ccccn1
active: [8] 5.01 µM
not listed: [4] | [9] | [12] | [14] | [16] | [18] | [20]
inactive: all other assays above

CCC(=O)c1ccc(O)cc1
not listed: [4]
inactive: all other assays above

CCCn1cnc2c1c(=O)n(CCCCC(C)=O)c(=O)n2C
not listed: [4] | [19]
inactive: all other assays above

CC1(C)CO[C@@H](CC(=O)O)CN1
not listed: [4]
inactive: all other assays above

COc1cc(C(=O)N2CCOCC2)cc(OC)c1OC
not listed: [4]
inactive: all other assays above

Cc1c(Cl)cccc1Nc1ccccc1C(=O)O
not listed: [4]
inactive: all other assays above

C[C@]12C[C@H](O)[C@H]3[C@@H](CCC4=CC(=O)CC[C@@]43C)[C@@H]1CC[C@@H]2C(=O)CO
not listed: [4] | [7] | [9] | [10] | [11] | [12] | [13] | [16]
inactive: all other assays above

N[C@@H](CSCCCO)C(=O)O
not listed: [4]
inactive: all other assays above

CCCCCCCCCCCCOS(=O)(=O)O
not listed: [4]
inactive: all other assays above

O=C(Oc1ccccc1C(=O)O)c1ccccc1O
not listed: [4]
inactive: all other assays above

O=c1[nH]c(=O)c2[nH]c(=O)[nH]c2[nH]1
not listed: [4]
inactive: all other assays above

CCN(CC)CCNC(=O)c1cc(Cl)c(N)cc1OC
not listed: [4]
inactive: all other assays above

O=C(O)c1ccccc1-c1ccc(C(F)(F)F)cc1
not listed: [4]
inactive: all other assays above

— PubChem BioAssay (NCATS)
